Screens as filed in PubChem BioAssay.
Pf growth 96h: P. falciparum growth inhibition at 96 hour, primary screen for plastid delayed-death inhibitors. 320,000 tested, 6.9% active. Potency, µM (top dose mostly 28.7 µM), without a hit: at the highest dose activity change, negative = inhibition, actives largely listed as inhibitors. P. falciparum luciferase reporter growth, 96 h; also: % is scaled to controls: 0 for no effect and ±100 for the full control effect
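P. falciparum expressing integrated firefly luciferase grown in erythrocytes (2% hematocrit, 0.05% parasitemia final) with compounds for 96 hours at 37 C, 5% CO2. Growth inhibition read as loss of luminescence after adding luciferase detection reagent.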
SARS PLpro yeast: blocks SARS-CoV papain-like protease in a yeast assay. S. cerevisiae expressing SARS-CoV PLpro, growth rescue. Potency, µM (highest dose often 32.9 µM), inactives show at the top dose activity, positive = growth rescue, hits mostly activators. 330,000 tested, 0.19% active. AID 485353; calls by dose curve; also: 0% is about no effect; nearly all actives have a fitted effect of over 55% in size
AmpC inh no detg: inhibitors of E. coli AmpC beta-lactamase without detergent; AmpC nitrocefin hydrolysis, absorbance 480 nm, 0.0001% Triton; AID 485341; Potency, µM (titrated, usually from 57.1 µM), for inactives: top-dose activity change, negative = inhibition, usual class: inhibitors; 330,000 tested, 0.52% active; P00811;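 also: plate controls were no compound for no effect and no enzyme for full effect; nearly all actives have a fitted effect of over 20% in size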
Target sequence (P00811 whole entry, looked up): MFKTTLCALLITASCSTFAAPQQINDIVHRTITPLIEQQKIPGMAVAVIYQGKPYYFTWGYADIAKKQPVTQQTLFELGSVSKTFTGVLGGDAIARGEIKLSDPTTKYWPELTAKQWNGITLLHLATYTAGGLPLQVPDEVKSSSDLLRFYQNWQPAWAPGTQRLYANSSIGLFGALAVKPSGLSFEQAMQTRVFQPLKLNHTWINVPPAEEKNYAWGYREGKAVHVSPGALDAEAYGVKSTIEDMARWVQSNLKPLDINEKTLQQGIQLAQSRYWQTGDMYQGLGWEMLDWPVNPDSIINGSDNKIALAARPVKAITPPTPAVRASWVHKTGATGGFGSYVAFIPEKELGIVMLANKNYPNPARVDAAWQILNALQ
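AmpC (5.3 nM in the dispensed reagent) in 20 mM phosphate pH 7.0 with 0.01% (detergent screen) or 0.0001% Triton X-100 was preincubated with compounds for 15 min at room temperature. Nitrocefin was then added from an 800 uM solution, and hydrolysis was followed at 480 nm.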
Sm TGR inh: S. mansoni TGR enzyme inhibition; Q962Y6; purified TGR, DTNB reduction, TNB absorbance 405 nm; Potency, µM (doses to about 114 µM), without a hit: at the highest dose activity change, negative = inhibition, actives largely listed as inhibitors; 360,000 tested, 3% active; AID 485364; also: % is scaled to controls: 0 for no effect and ±100 for the full control effect; nearly all actives have a fitted effect of over 60% in size
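TGR 20 nM + NADPH 100 uM (dispensed conc.), cpd preinc 15 min RT; start with NADPH (500 uM addition) then DTNB (15 mM addition). Kinetic TNB absorbance, 405 nm filter. Four-parameter Hill fit across titration.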
Pf growth 48h: inhibits P. falciparum growth in the first generation, 48 h; P. falciparum luciferase growth in erythrocytes, 48 h; Potency, µM (series often up to 28.7 µM), inactives show at the top dose activity change, negative = inhibition, most hits filed as inhibitors; 310,000 tested, 5.9% active; also: % is scaled to controls: 0 for no effect and ±100 for the full control effect
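Read-out is firefly luciferase luminescence from an integrated reporter in P. falciparum, so falling signal marks reduced parasite growth. Infected erythrocytes were at 2% hematocrit and 0.1% parasitemia (final) in Albumax-supplemented RPMI 1640.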
AmpC detergent: AmpC beta-lactamase inhibition with detergent present; Potency, µM (titrated, usually from 114 µM), inactives show top-dose activity change, negative = inhibition, most hits filed as inhibitors; P00811; 370,000 tested, 0.041% active; AID 485294; AmpC hydrolysis of nitrocefin, absorbance 480 nm, 0.01% Triton;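 also: 0% = no-compound wells and -100% = no-enzyme wells; nearly all actives have a fitted effect of over 25% in size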
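20 mM phosphate pH 7.0 + 0.01% (detergent screen) or 0.0001% Triton X-100; 5.3 nM AmpC reagent; cpd preinc 15 min RT; nitrocefin (800 uM stock) to start; A480 q20 s × 4 min; Activity was normalised to no-enzyme and no-compound control wells.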
* marks the source's active call; other numbers are inactive results; [ ] = another dose, or the depositor's remark. This is a sample that favours compounds with a hit; in the whole collection about 12% have one here. Unless noted, calls follow the shape of the dose curve; as a rule, active = well fitted curve in the direction sought with a large enough effect; inconclusive = small, poorly fitted or top-dose-only effect, or another doubt; inactive = no such curve, though single readings can be large; an effect the other way counts as inactive or inconclusive. Potency is read from the fitted curve at half-maximal effect.

Cc1nn(C)c2c1c(-c1ccccc1)cc(=O)n2CC(=O)NC(C)(C)C was read as Sm TGR inh -11% and AmpC detergent 0%.
Screening CC(C)c1ccc(NC(=O)c2ccc(CN3CC(=O)N4CCCCC4C3=O)cc2)cc1 (stereo not drawn) returned Sm TGR inh -4% and AmpC detergent 22%.
For Cc1ccc(-c2cc(C(=O)Nc3ccncc3)c3ccccc3n2)cc1 the results were Pf growth 96h 1.5µM*, SARS PLpro yeast -1%, AmpC inh no detg -17%, Sm TGR inh 16%, Pf growth 48h 1.7µM* and AmpC detergent -13%.
Screening Cc1ccc(CNC(=O)C2CCCN(S(=O)(=O)c3cccc4nsnc34)C2)cc1 (stereo not drawn) returned Sm TGR inh 3% and AmpC detergent 1%.
Cn1c(SCc2cccnc2)nc2c(c1=O)SCC2 was read as Pf growth 96h inconclusive, SARS PLpro yeast 0%, AmpC inh no detg -6%, Sm TGR inh 15%, Pf growth 48h -2% and AmpC detergent inconclusive.
Screening NC(Cc1c[nH]c2ccccc12)C(=O)NCc1ccco1 (stereo not drawn) returned Pf growth 96h 43%, SARS PLpro yeast 0%, AmpC inh no detg -13%, Sm TGR inh -15%, Pf growth 48h 0% and AmpC detergent -1%.
Screening O=C(CSCc1ccc(Cl)cc1)NCCSCc1ccco1 returned Pf growth 96h inconclusive, SARS PLpro yeast -7%, AmpC inh no detg -31%, Sm TGR inh 28µM*, Pf growth 48h 1% and AmpC detergent -7%.
O=C(Cc1cn2ccsc2n1)Nc1nc2c(s1)CN(Cc1ccccc1)CC2 was read as Pf growth 96h inconclusive, SARS PLpro yeast -2%, AmpC inh no detg 16%, Sm TGR inh -34%[11.4 µM] and AmpC detergent -11%.
COC(=O)c1cc(OC)c(OC)cc1NC(=O)c1cccc(C)c1 was read as Pf growth 96h -17%, SARS PLpro yeast 0%, AmpC inh no detg -1%, Pf growth 48h inconclusive and AmpC detergent 5%.
`Cc1ccc(CNC(=O)CC(C)S(=O)(=O)c2ccc3c(c2)NC(=O)CS3)o1` (stereo not drawn) gave Pf growth 96h inconclusive, SARS PLpro yeast -3%, AmpC inh no detg -20%, Sm TGR inh 14µM*, Pf growth 48h 16% and AmpC detergent -7%.
`O=C(c1cc(-c2ccccc2Cl)nc2ccccc12)N1CCOCC1` gave Pf growth 96h 0.37µM*, SARS PLpro yeast -4%, AmpC inh no detg -4%, Sm TGR inh -20%, Pf growth 48h -7% and AmpC detergent inconclusive.
Screening Cc1ccc(Nc2nc(N)nc(CN3CCN(C(=O)c4ccco4)CC3)n2)cc1Cl returned Pf growth 96h 7.4µM*, SARS PLpro yeast 1%, AmpC inh no detg 59%, Sm TGR inh 40µM*, Pf growth 48h inconclusive and AmpC detergent -2%.
COc1ccc2nc(C)cc(N/N=C/c3ccccc3)c2c1 was read as Pf growth 96h 0.15µM*, SARS PLpro yeast -2%, AmpC inh no detg -3%, Sm TGR inh -1%, Pf growth 48h 0.15µM* and AmpC detergent -6%.
For COc1ccc(C(=O)NCc2nnc(SCC(=O)Nc3ccccc3)n2-c2ccc(F)cc2)cc1 the results were Sm TGR inh 1% and AmpC detergent 10%.
For O=C(O)CC1SC(=O)N(CC(=O)c2ccccc2)C1=O (stereo not drawn) the results were Pf growth 96h -80%, SARS PLpro yeast -5%, AmpC inh no detg -15%, Sm TGR inh -11%, Pf growth 48h -2% and AmpC detergent -22%.
For Cn1c(/C=C/N(Cc2ccccc2)c2ccccc2)c([N+](=O)[O-])c(=O)n(C)c1=O the results were Pf growth 96h -11%, SARS PLpro yeast 0%, AmpC inh no detg -23%, Sm TGR inh 7%, Pf growth 48h -19% and AmpC detergent 8%.
Screening COc1ccc(N=Cc2ccc(-c3ccccc3)o2)cc1 returned Pf growth 96h 12µM*, SARS PLpro yeast 0%, AmpC inh no detg -18%, Sm TGR inh 4%, Pf growth 48h 9% and AmpC detergent 9%.
Screening CC1=C(C(=O)Nc2cccc(C(F)(F)F)c2)C2(CCN(C(C)C)CC2)OC1=O returned Sm TGR inh -1% and AmpC detergent 3%.
Screening COc1ccc(/C=N\NC(=O)c2ccccc2F)cc1COc1ccc(F)cc1 returned Pf growth 96h inconclusive, SARS PLpro yeast -7%, AmpC inh no detg -24%, Sm TGR inh -21%, Pf growth 48h 4% and AmpC detergent 1%.
Screening COc1ccccc1CCNC(=O)C(=O)NCC(c1ccc2c(c1)OCO2)N1CCOCC1 (stereo not drawn) returned Sm TGR inh 8% and AmpC detergent 2%.
`O=C(Cn1ccc(NC(=O)OCc2ccccc2)nc1=O)NCCCN1CCCC1=O` gave Pf growth 96h inconclusive, SARS PLpro yeast 5%, AmpC inh no detg -1%, Sm TGR inh -24%, Pf growth 48h 1% and AmpC detergent 6%.
For Cc1cccc(Nc2ccc([N+](=O)[O-])cc2C(=O)O)c1 the results were Pf growth 96h 10%, SARS PLpro yeast -7%, AmpC inh no detg -19%, Sm TGR inh -16%, Pf growth 48h 9% and AmpC detergent -1%.
CCOC(=O)N1CCN(C(=O)C2CCN(S(=O)(=O)c3ccc(OCC)cc3)CC2)CC1 was read as Pf growth 96h 44%, SARS PLpro yeast 5%, AmpC inh no detg 131%, Sm TGR inh 1%, Pf growth 48h 0% and AmpC detergent inconclusive.
Cc1cccc(NC(=O)Cn2c(=O)n(Cc3ccco3)c(=N)c3c4c(sc32)COC(C)(C)C4)c1 was read as Pf growth 96h 8.3µM*, SARS PLpro yeast 5%, AmpC inh no detg 43%, Sm TGR inh 0%[11.4 µM] and AmpC detergent -10%.
For COc1cccc(CN(C)C(=O)c2cc(-c3ccc(OC)c(OC)c3)nc3ccccc23)c1 the results were Pf growth 96h -23%, SARS PLpro yeast 2%, AmpC inh no detg -22%, Sm TGR inh 0%, Pf growth 48h 27% and AmpC detergent -3%.
Screening CC1(C)Cc2c(c(-c3ccco3)nc3sc4c(NCCCO)ncnc4c23)CO1 returned Pf growth 96h 4.1µM*, SARS PLpro yeast 1%, AmpC inh no detg 151%, Sm TGR inh 2µM*, Pf growth 48h inconclusive and AmpC detergent 3%.
